# Experimental data as given in the supplement of paper PMC10849652.
# Of roughly 7,900 targets only a part is listed; those with a hit were picked by preference. About 0.6% of all pairs of compound and target were hits. A number with no mark means an inactive call.
# Tests used:
# Assay in all cases: log2 fold change, soluble protein after heating vs DMSO (PISA); higher = thermal stabilisation; K562 cells, 10 uM, 30 min; active = over 0.2 and 3.5 SD of the protein, either way, in both replicates (recomputed)
# [1] = compound: COC1=CC=C(C=C1)CN2C=CC3=C2C=C(C=C3)C(=O)NO
# Method in brief: (§1)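 K562 cells at 2×10^6 cells/mL were given 10 μM compound for 30 min. Aliquots then went through 3 min of heating across 48°C-58°C, were pooled, and were extracted in PBS with 0.5% NP-40 at 4°C, and the supernatant after 21,000xg for 90 min was quantified by TMTpro 16plex LC-MS/MS with channel sums equalised. Thermal stability relative to control samples, from duplicates, is given as log2 fold change.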
# [2] = compound: CON(C)C(=O)N1N=C(c2cc(F)ccc2F)S[C@@]1(CCCN)c1ccccc1 [filanesib]
# Method in brief: as §1
# [3] = compound: CO[C@H]1C[C@@H]2CC[C@@H](C)[C@@](O)(O2)C(=O)C(=O)N2CCCC[C@H]2C(=O)O[C@H]([C@H](C)C[C@@H]2CC[C@H](n3cnnn3)[C@H](OC)C2)CC(=O)[C@H](C)/C=C(\C)[C@@H](O)[C@@H](OC)C(=O)[C@H](C)C[C@H](C)/C=C/C=C/C=C/1C [zotarolimus]
# Method in brief: as §1
# [4] = compound: COc1cc(Nc2ncc3c(n2)-c2ccc(Cl)cc2C(c2c(F)cccc2OC)=NC3)ccc1C(=O)O [alisertib]
# Method in brief: as §1
# [5] = compound: COc1cc2nc(-c3cc(F)ccc3O)nc(N[C@@H]3CNC[C@H]3C(C)(C)O)c2cc1OC
# Method in brief: as §1
# [6] = compound: COc1cc2ncnc(Nc3ccc(F)c(Cl)c3)c2cc1OCCCN1CCOCC1 [gefitinib]
# Method in brief: as §1
# [7] = compound: COc1cccc2cc(-c3nc([C@H]4CC[C@H](C(=O)O)CC4)n4ncnc(N)c34)[nH]c12
# Method in brief: as §1
# [8] = compound: CS(=O)(=O)CCNCc1ccc(-c2ccc3ncnc(Nc4ccc(OCc5cccc(F)c5)c(Cl)c4)c3c2)o1 [lapatinib]
# Method in brief: as §1
# [9] = compound: CS(=O)(=O)N1CCN(Cc2cc3nc(-c4cccc5[nH]ncc45)nc(N4CCOCC4)c3s2)CC1 [pictilisib]
# Method in brief: as §1
# [10] = compound: COc1cc(C(=O)O)ccc1NC(=O)[C@@H]1N[C@@H](CC(C)(C)C)[C@](C#N)(c2ccc(Cl)cc2F)[C@H]1c1cccc(Cl)c1F [idasanutlin]
# Method in brief: as §1
# Sequence of UniProt Q9UI43 (Q9UI43 whole entry, looked up): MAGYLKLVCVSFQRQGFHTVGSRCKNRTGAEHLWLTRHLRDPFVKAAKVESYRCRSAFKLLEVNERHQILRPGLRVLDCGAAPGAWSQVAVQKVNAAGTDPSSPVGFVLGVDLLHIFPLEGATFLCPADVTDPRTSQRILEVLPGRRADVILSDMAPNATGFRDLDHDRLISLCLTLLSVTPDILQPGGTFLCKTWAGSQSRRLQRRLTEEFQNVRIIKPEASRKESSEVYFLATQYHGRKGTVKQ
# Sequence of UniProt Q15746 (Q15746 whole entry, looked up): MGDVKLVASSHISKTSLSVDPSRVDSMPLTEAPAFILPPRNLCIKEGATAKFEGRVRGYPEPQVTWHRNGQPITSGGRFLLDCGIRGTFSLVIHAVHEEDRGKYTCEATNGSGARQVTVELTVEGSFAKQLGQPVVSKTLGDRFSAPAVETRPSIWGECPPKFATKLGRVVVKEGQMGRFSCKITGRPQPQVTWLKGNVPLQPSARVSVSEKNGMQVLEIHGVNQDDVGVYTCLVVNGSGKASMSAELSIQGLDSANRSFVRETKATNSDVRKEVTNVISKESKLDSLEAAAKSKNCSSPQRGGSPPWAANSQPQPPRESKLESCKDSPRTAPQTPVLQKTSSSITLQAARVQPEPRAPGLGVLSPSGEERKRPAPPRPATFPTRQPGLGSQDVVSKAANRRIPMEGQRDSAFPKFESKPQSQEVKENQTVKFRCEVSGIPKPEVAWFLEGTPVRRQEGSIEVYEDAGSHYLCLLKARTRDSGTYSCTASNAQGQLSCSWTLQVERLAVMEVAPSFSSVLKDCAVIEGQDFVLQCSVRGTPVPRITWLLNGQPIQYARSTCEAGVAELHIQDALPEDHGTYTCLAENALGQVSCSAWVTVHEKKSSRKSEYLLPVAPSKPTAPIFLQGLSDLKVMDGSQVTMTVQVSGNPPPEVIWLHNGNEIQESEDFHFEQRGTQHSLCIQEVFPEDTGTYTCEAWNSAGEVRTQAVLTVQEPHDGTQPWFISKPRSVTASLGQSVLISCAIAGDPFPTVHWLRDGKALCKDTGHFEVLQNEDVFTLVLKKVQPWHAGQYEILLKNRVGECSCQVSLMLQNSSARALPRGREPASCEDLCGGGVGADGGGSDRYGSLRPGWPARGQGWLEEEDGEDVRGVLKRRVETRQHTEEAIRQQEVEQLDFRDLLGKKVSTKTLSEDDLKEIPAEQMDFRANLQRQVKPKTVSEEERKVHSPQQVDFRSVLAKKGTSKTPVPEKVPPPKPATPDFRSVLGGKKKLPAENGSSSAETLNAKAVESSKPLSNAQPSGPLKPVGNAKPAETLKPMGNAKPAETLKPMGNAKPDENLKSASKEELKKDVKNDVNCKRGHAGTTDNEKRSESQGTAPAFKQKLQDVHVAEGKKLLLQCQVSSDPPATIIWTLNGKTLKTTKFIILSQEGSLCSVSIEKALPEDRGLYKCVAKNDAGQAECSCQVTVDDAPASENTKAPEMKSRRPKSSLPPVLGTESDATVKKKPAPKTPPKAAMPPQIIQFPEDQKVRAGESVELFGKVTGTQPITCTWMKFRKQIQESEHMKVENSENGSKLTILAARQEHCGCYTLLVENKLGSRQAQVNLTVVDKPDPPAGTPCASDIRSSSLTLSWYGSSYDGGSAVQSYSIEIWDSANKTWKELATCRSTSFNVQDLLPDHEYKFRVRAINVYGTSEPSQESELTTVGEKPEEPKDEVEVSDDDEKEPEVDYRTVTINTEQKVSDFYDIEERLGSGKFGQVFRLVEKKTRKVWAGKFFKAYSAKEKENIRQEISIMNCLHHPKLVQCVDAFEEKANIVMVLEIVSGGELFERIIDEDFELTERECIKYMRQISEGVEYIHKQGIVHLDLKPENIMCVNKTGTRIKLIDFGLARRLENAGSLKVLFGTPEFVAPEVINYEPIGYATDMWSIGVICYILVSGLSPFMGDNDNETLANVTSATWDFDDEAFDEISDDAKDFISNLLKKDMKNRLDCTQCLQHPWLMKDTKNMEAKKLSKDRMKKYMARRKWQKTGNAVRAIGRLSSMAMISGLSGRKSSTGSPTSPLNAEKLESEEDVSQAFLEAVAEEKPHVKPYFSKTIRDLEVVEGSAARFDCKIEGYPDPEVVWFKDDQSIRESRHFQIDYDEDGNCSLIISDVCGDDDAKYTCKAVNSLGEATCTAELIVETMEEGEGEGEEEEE
# Sequence of UniProt Q8N4C8 (Q8N4C8 whole entry, looked up): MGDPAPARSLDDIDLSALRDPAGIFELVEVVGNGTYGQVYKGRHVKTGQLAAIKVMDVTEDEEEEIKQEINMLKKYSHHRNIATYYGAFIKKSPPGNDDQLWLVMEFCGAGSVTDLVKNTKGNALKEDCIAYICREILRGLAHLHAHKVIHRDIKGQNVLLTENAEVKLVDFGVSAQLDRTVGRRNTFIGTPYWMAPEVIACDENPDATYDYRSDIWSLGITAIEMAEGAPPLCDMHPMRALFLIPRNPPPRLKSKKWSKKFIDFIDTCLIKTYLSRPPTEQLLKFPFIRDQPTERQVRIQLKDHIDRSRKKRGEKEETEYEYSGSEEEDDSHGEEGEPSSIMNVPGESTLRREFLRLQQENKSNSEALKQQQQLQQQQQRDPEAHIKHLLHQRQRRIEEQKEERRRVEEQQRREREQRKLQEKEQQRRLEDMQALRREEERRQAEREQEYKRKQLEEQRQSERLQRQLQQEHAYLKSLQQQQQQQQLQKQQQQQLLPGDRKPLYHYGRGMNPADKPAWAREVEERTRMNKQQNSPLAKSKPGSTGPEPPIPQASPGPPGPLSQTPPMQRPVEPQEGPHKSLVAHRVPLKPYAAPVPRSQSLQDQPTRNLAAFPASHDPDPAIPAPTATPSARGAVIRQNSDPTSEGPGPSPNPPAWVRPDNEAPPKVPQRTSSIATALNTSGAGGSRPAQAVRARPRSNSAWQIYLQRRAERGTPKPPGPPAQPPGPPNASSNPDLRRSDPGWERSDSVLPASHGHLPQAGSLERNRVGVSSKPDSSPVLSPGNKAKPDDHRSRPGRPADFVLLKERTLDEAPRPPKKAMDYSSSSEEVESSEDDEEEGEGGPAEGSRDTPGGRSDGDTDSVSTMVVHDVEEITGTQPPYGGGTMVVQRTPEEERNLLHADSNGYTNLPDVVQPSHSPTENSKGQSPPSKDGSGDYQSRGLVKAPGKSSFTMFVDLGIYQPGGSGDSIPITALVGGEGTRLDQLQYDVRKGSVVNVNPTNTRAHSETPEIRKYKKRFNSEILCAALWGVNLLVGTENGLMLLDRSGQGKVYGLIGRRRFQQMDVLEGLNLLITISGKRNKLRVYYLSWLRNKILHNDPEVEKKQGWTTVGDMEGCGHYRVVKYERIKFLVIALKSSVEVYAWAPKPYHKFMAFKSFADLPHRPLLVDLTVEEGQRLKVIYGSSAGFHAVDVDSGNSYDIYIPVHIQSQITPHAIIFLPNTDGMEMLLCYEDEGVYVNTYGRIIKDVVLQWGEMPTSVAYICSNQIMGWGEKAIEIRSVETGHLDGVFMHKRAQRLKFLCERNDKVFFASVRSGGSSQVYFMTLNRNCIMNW
# Sequence of UniProt P19338 (P19338 whole entry, looked up): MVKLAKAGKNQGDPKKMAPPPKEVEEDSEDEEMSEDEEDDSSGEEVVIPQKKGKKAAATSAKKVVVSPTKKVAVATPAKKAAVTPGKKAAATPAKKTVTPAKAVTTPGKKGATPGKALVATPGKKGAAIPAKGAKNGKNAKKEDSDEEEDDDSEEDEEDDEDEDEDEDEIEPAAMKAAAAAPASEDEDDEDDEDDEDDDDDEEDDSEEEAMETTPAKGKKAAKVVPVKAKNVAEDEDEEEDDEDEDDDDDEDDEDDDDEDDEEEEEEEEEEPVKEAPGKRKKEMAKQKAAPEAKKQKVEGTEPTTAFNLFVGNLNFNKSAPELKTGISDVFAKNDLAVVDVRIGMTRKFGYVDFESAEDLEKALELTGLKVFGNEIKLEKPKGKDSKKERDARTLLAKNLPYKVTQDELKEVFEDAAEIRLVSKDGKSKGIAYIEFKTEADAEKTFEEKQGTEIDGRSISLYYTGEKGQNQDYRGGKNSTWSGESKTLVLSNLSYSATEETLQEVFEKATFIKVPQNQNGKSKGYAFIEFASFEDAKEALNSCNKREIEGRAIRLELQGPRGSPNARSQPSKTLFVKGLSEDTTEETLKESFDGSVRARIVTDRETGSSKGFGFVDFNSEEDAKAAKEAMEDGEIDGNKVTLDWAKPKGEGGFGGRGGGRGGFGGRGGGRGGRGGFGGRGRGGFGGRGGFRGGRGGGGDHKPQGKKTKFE
# Sequence of UniProt Q69YL0 (Q69YL0 whole entry, looked up): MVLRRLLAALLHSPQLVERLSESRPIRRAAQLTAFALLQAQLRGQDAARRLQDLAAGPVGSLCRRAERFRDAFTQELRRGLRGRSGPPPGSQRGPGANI
# Sequence of UniProt B2RBV5 (B2RBV5 whole entry, looked up): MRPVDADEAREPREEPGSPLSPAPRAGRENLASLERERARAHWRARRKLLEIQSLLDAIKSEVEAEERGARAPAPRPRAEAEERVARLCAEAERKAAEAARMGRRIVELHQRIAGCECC
# Sequence of UniProt O95169 (O95169 whole entry, looked up): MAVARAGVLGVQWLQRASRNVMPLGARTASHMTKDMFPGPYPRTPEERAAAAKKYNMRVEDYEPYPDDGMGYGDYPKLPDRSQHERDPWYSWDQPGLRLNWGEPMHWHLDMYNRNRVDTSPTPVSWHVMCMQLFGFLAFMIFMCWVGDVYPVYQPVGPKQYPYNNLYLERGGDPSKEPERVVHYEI
# Sequence of UniProt Q330K2 (Q330K2 whole entry, looked up): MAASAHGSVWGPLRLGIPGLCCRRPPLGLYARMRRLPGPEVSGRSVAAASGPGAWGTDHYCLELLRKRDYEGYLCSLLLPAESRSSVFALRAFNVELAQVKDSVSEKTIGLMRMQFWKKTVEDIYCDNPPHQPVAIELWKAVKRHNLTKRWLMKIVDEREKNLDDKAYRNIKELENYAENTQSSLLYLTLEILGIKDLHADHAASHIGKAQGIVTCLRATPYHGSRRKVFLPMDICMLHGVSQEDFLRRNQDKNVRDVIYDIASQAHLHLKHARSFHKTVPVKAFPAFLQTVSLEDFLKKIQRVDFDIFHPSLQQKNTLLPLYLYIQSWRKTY
# Sequence of UniProt Q92686 (Q92686 whole entry, looked up): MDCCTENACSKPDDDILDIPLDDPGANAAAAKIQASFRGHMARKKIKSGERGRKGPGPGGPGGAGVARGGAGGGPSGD
Target,log2 fold change [1],log2 fold change [2],log2 fold change [3],log2 fold change [4],log2 fold change [5],log2 fold change [6],log2 fold change [7],log2 fold change [8],log2 fold change [9],log2 fold change [10]
P4HA2 (UniProt O15460),-0.109,0.078,0.026,0.011,-0.139,0.006,-0.11,0.075,-0.003,
MRPS31 (UniProt Q92665),0.016,0.029,0.03,-0.008,-0.025,-0.077,-0.016,0.054,-0.005,-0.202
NUCKS1 (UniProt Q9H1E3),-0.035,0.051,-0.031,-0.071,0.182,-0.001,0.02,-0.064,-0.011,-0.011
NME7 (UniProt Q9Y5B8),-0.1,0.124,0.058,0.054,0.015,,-0.077,-0.046,0.071,-0.041
NCL (UniProt P19338),-0.091,0.454,0.026,-0.16,-0.099,-0.022,-0.217,0.159,-0.085,0.274
OXSR1 (UniProt O95747),0.014,-0.009,-0.007,-0.073,0.018,-0.007,0.034,-0.033,0.028,-0.068
NDUFA7 (UniProt O95182),0.003,-0.072,0.005,-0.042,-0.147,-0.178,0.013,-0.002,-0.007,-0.197
MRFAP1 (UniProt Q9Y605),0.015,-0.012,-0.018,-0.435,-0.154,-0.036,0.157,-0.093,-0.01,0.173
NDUFAF6 (UniProt Q330K2),0.183,-0.177,-0.006,-0.199,-0.165,-0.018,0.061,-0.007,0,0.03
NSDHL (UniProt Q15738),0.006,-0.11,0.04,0.033,-0.062,0.021,0,0.185,0.023,0.208
NDUFB8 (UniProt O95169),-0.042,0.004,-0.005,-0.04,-0.141,-0.023,0.06,-0.036,-0.034,0.069
MINK1 (UniProt Q8N4C8),-0.054,-0.003,0.014,-0.042,-0.064,,0.024,0.024,-0.019,0.013
MRPS5 (UniProt P82675),-0.06,0.078,0.091,0.021,0.015,-0.026,0.02,0.054,-0.026,-0.37 (active)
MRPS26 (UniProt Q9BYN8),-0.039,0.09,0.04,-0.078,0.041,,0.072,0.074,-0.155,-0.145
MYLK (UniProt Q15746),-0.293,0.041,0.01,-0.095,0.043,0.342,0.16,0.06,0.098,
NMU (UniProt P48645),0.259,,-0.018,,-0.156,0.162,,-0.047,-0.3,0.057
NIPSNAP2 (UniProt C9J7B1),,0.05,,-0.041,,,-0.047,,,-0.38
MLH1 (UniProt P40692),,,0.024,-0.171,-0.135,,-0.1,0.091,0.083,0.03
MSANTD2 (UniProt Q6P1R3),,-0.107,,,,,,,,
NEU3 isoform 2 (UniProt Q9UQ49),,-0.286,,,0.301,,,-0.126,,
MORC2 (UniProt Q9Y6X9),0.195,,,-0.012,0.134,,-0.013,-0.118,,-0.018
"NA, A0A1W2PSA9",,,-0.275,,,,,,-0.179,0.049
"MTHFD1, A0A384N5Y3",,-0.025,-0.032,-0.011,0.055,0.075,0.001,-0.016,0.107,0.024
OAF (UniProt Q86UD1),,-0.017,,-0.239,,,0.539 (active),,,
NCBP2AS2 (UniProt Q69YL0),,-0.09,-0.051,-0.058,-0.42 (active),-0.137,0.044,-0.093,0.033,-0.023
NELFCD (UniProt Q8IXH7),0.006,,-0.071,,0.179,-0.052,,-0.006,-0.061,0
PACRGL (UniProt Q8N7B6),,0.056,,,,,,,,
"NA, A0A494C071",-0.265,,-0.011,0.016,,0.367,0.143,,0.277,-0.392

Target,log2 fold change [1],log2 fold change [2],log2 fold change [3],log2 fold change [4],log2 fold change [5],log2 fold change [6],log2 fold change [7],log2 fold change [8],log2 fold change [9],log2 fold change [10]
NA (UniProt J3KR12),0.123,,,-0.116,,-0.134,0.077,,,
OXR1 isoform 2 (UniProt Q8N573),-0.175,,-0.014,,0.018,0.014,,-0.061,-0.073,-0.009
MON1A (UniProt Q86VX9),-0.118,-0.023,,0.291,-0.042,0.427,0.049,-0.003,-0.011,
NCOA5 (UniProt Q9HCD5),0.046,0.209,,,0.04,0.145,,0.047,-0.043,
MOB3B (UniProt Q86TA1),0.355,,-0.087,-0.001,0.04,0.384,-0.011,-0.033,0.067,-0.24
NAP1L1 (UniProt B7Z9C2),-0.116,,,0.258,,0.03,0.066,,0.111,-0.004
OSBPL2 (UniProt Q9H1P3),,,0.085,-0.019,-0.187,,-0.042,1.57 (active),,
NUDT6 (UniProt P53370),0.017,,-0.173,0.012,0.175,-0.025,-0.084,-0.017,,
NKTR (UniProt P30414),,,,0.064,0.295,,0.109,-0.173,,
MMADHC (UniProt Q9H3L0),-0.031,,0.102,0.006,0.056,0.305,0.013,0.176,-0.114,-0.135
MRM2 (UniProt Q9UI43),,,0.11,,0.078,0.066,,0.108,,0.518 (active)
NKAP (UniProt Q8N5F7),-0.005,,0.112,0.037,-0.051,-0.029,-0.13,0.09,-0.013,0.115
NRGN (UniProt Q92686),-0.831,,,,-0.108,-0.012,,0.107,0.404,0.023
NECTIN2 isoform 2 (UniProt Q92692),0.106,0.094,,-0.016,,-0.048,0.093,,-0.368,0.061
NOLC1 isoform 3 (UniProt Q14978),,,-0.013,,,,,,,
MT-ND2 (UniProt P03891),-0.029,,0.065,0.04,-0.131,0.106,0.074,-0.008,0.139,-0.143
ORC3 (UniProt Q9UBD5),,,,,,,,,,-0.167
NASP isoform 2 (UniProt P49321),,,,-0.129,,,-0.58,,,
MOB2 isoform 3 (UniProt Q70IA6),,,0.205,-0.066,-0.184,0.051,0.02,0.025,0.06,
NDUFA7 (UniProt M0R0N0),,-0.042,,,,,,,,
NUDT7 (UniProt P0C024),0.023,-0.092,,,,0.05,,,0.115,
MXRA7 isoform 3 (UniProt P84157),,,,,0.077,,,-0.27,,
NA (UniProt B2RBV5),,0.081,,-0.043,0.001,-0.33,0.028,-0.243,0.061,
OVCA2 (UniProt Q8WZ82),-0.206,,,0.102,0.201,-0.143,-0.318,-0.014,-0.176,-0.023
NOS1AP (UniProt O75052),,,-0.098,0.353,-0.09,,-0.118,-0.1,,
OGFOD2 (UniProt Q6N063),-0.275,,0.034,0.007,,0.071,-0.033,,-0.144,0.073
MYO19 (UniProt Q96H55),-0.083,,0.071,,0.081,0.024,,0.276,0.567 (active),-0.116
